Measurements published in PubChem BioAssay (NCATS).
Inconclusive results are not listed. The source made the active and inactive calls. Calls come from the whole dose curve; as a rule, active = well fitted cell-killing curve with a large enough effect; inconclusive = small, poorly fitted or top-dose-only effect, or effect the other way; inactive = no such curve, though single readings can be large or run the other way.

Key:
[1] = Quantitative High-Throughput drug screen in 47 multiple myeloma cell lines against the NCATS MIPE library collection: U266_ATCC cell viability assay (AID 1919864); note: nearly all actives have a fitted effect of over 35% in size
Summary of the method: (§1)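 Readout: median RLU from CellTiter-Glo after 5 min at room temperature. Preceding step was 48 h drug treatment of 500 cells/well at 37 °C, 5% CO2, with DMSO-only and media-only control wells.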

[2] = Quantitative High-Throughput drug screen in 47 multiple myeloma cell lines against the NCATS MIPE library collection: XG6_PLB cell viability assay (AID 1919865); note: nearly all actives have a fitted effect of over 40% in size
Summary of the method: as §1

[3] = Quantitative High-Throughput drug screen in 47 multiple myeloma cell lines against the NCATS MIPE library collection: XG1_PLB cell viability assay (AID 1919866); note: nearly all actives have a fitted effect of over 35% in size
Summary of the method: as §1

[4] = Quantitative High-Throughput drug screen in 47 multiple myeloma cell lines against the NCATS MIPE library collection: VP6_DJ cell viability assay (AID 1919867); note: nearly all actives have a fitted effect of over 40% in size
Summary of the method: as §1

[5] = Quantitative High-Throughput drug screen in 47 multiple myeloma cell lines against the NCATS MIPE library collection: UTMC2_PLB cell viability assay (AID 1919868); details: CellTiter-Glo ATP luminescence, 48 h; viability (% of DMSO control): at 45.8 µM (top of the series); note: nearly all actives have a fitted effect of over 55% in size
Summary of the method: as §1

[6] = Quantitative High-Throughput drug screen in 47 multiple myeloma cell lines against the NCATS MIPE library collection: PE2_PLB cell viability assay (AID 1919869); note: nearly all actives have a fitted effect of over 35% in size
Summary of the method: as §1

[7] = Quantitative High-Throughput drug screen in 47 multiple myeloma cell lines against the NCATS MIPE library collection: PCM6_Riken cell viability assay (AID 1919870); note: nearly all actives have a fitted effect of over 30% in size
Summary of the method: as §1

[8] = Quantitative High-Throughput drug screen in 47 multiple myeloma cell lines against the NCATS MIPE library collection: RPMI8226_ATCC cell viability assay (AID 1919871); note: nearly all actives have a fitted effect of over 30% in size
Summary of the method: as §1

[9] = Quantitative High-Throughput drug screen in 47 multiple myeloma cell lines against the NCATS MIPE library collection: OPM2_DSMZ cell viability assay (AID 1919872); note: nearly all actives have a fitted effect of over 30% in size
Summary of the method: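 Steps: seed 500 cells per well; pin-transfer MIPE 4.0 library; incubate 48 h at 37C, 5% CO2, humidified; add CellTiter-Glo, 5 min room temperature; read luminescence.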

[10] = Quantitative High-Throughput drug screen in 47 multiple myeloma cell lines against the NCATS MIPE library collection: KMS11_JCRBsus cell viability assay (AID 1919873); note: nearly all actives have a fitted effect of over 50% in size
Summary of the method: as §1

Measured: Potency
Potency is the fitted concentration of half-maximal effect.

Cn1cc(CNCC2CCN(c3ncc(C(=O)NO)cn3)CC2)c2ccccc21
active: [1] 0.0372 µM | [2] 0.0833 µM | [3] 52.6 nM | [4] 0.0132 µM | [5] 18.7 nM | [6] 0.118 µM | [7] 37.2 nM | [8] 0.0662 µM | [9] 0.0418 µM | [10] 26.4 nM

COc1cccc2c1C(=O)c1c(O)c3c(c(O)c1C2=O)C[C@@](O)(C(=O)CO)C[C@H]3O[C@H]1C[C@H](N)[C@H](O)[C@H](C)O1
active: [1] 0.372 µM | [2] 0.132 µM | [3] 296 nM | [4] 0.264 µM | [5] 118 nM | [6] 0.118 µM | [7] 105 nM | [8] 0.235 µM | [9] 1.18 µM | [10] 743 nM

COc1ccc(S(=O)(=O)Nc2cc(-c3c(O)ccc4ccccc34)c(O)c3ccccc23)cc1
active: [1] 2.35 µM | [2] 5.9 µM | [3] 5260 nM | [4] 9.35 µM | [5] 16600 nM | [6] 1.48 µM | [7] 5260 nM | [8] 23.5 µM | [10] 3320 nM

C[C@H](NC(=O)C(C#N)=Cc1cccc(Br)n1)c1ccccc1
active: [1] 6.62 µM | [2] 2.35 µM | [3] 2090 nM | [4] 2.35 µM | [5] 3320 nM | [6] 2.64 µM | [7] 2090 nM | [8] 4.18 µM | [9] 7.43 µM | [10] 5260 nM

Cc1[nH]c(C=C2C(=O)Nc3ccccc32)c(C)c1CCC(=O)O
active: [1] 5.26 µM | [2] 0.372 µM | [3] 2960 nM | [4] 13.2 µM | [5] 935 nM | [6] 9.35 µM | [7] 10500 nM

CCNC(=O)c1cc2c(-c3cc(OCCN4CCCC4)c(Cl)cc3Cl)nc(N)nc2s1
active: [1] 1.05 µM | [2] 1.66 µM | [3] 833 nM | [4] 0.743 µM | [5] 1480 nM | [6] 1.66 µM | [7] 743 nM | [8] 1.18 µM | [9] 2.96 µM | [10] 590 nM

CCOC(=O)N1CCN([N+]([O-])=NOc2ccc([N+](=O)[O-])cc2[N+](=O)[O-])CC1
active: [1] 2.64 µM | [2] 2.64 µM | [3] 418 nM | [4] 2.35 µM | [5] 526 nM | [6] 1.48 µM | [7] 743 nM | [8] 13.2 µM | [9] 1.05 µM | [10] 332 nM

CCCCCCCCc1ccc(CCC(N)(CO)CO)cc1
active: [1] 16.6 µM | [2] 3.32 µM | [3] 4180 nM | [4] 4.69 µM | [5] 9350 nM | [6] 8.33 µM | [7] 3720 nM | [8] 9.35 µM | [10] 7430 nM

C=C1C(=O)O[C@H]2[C@@H]1CCC(C)=CCC[C@@]1(C)O[C@@H]21
active: [1] 6.62 µM | [2] 5.9 µM | [3] 2640 nM | [4] 4.18 µM | [5] 4690 nM | [6] 3.32 µM | [7] 3320 nM | [8] 5.26 µM | [9] 5.9 µM | [10] 3320 nM

O=C1NCCc2[nH]c(-c3ccncc3)cc21
active: [1] 2.64 µM | [2] 1.87 µM | [3] 2090 nM | [4] 3.72 µM | [5] 3720 nM | [6] 1.87 µM | [7] 1660 nM | [8] 16.6 µM | [9] 14.8 µM | [10] 5260 nM

Cn1cnc(=N)c2[nH]cnc21
active: [1] 0.235 µM | [2] 0.132 µM | [3] 166 nM | [4] 0.0662 µM | [5] 93.5 nM | [6] 0.332 µM | [7] 235 nM | [8] 0.264 µM | [9] 0.235 µM | [10] 93.5 nM

Cn1cc(-c2cnn3c(N)c(Br)c([C@H]4CCCNC4)nc23)cn1
active: [1] 7.43 µM | [2] 0.264 µM | [3] 526 nM | [4] 0.662 µM | [5] 662 nM | [6] 1.05 µM | [7] 662 nM | [8] 7.43 µM | [9] 14.8 µM | [10] 5260 nM

CCC(C=C[C@@H]1OC(=O)C=C[C@H]1C)=C[C@H](C)CC=CC(C)=C[C@@H](C)C(=O)[C@@H](C)[C@H](O)[C@@H](C)CC(C)=CC(=O)O
active: [1] 0.0247 µM | [2] 0.0156 µM | [3] 24.7 nM | [4] 0.0139 µM | [5] 17.5 nM | [6] 0.0196 µM | [7] 9.8 nM | [8] 0.0311 µM | [9] 0.0277 µM | [10] 13.9 nM
